# Screening data (PubChem BioAssay)
# G9a block: inhibitors of human histone lysine methyltransferase G9a; G9a H3K9 monomethylation, AlphaScreen, 2 h; Potency, µM (doses to about 102 µM), for the others: top-dose activity, negative = inhibition, most hits filed as inhibitors; actives 8.8% (n = 350,000); further: on the % scale 0 is the no-effect control and ±100 the full control effect; nearly all actives have a fitted effect of over 75% in size
# Target sequence (Q96KQ7 913-1193 limits assumed): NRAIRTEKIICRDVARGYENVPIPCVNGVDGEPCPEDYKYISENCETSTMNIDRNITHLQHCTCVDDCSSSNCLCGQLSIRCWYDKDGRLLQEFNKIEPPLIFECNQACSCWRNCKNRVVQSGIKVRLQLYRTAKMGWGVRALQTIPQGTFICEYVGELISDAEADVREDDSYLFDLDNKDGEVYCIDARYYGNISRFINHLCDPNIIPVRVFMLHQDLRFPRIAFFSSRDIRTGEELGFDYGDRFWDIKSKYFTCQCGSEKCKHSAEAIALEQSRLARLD
#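 Signal arises when biotinylated H3K9 peptide, once monomethylated, bridges streptavidin donor and antibody-captured acceptor beads. Enzyme at 20 nM was preincubated 15 min with test compounds; peptide 500 nM and SAM 20 uM then reacted for 2 h.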
# HP1b binding inh: blocks HP1-beta chromodomain binding to methylated histone tails; P83916; AlphaScreen HP1-beta / biotin-H3K9me3 peptide binding; Potency, µM (highest dose often 114 µM), for the others: at the top dose activity change, negative = inhibition, most hits filed as inhibitors; actives 0.56% (n = 390,000); further: nearly all actives have a fitted effect of over 70% in size
# Target sequence (P83916 whole entry, looked up): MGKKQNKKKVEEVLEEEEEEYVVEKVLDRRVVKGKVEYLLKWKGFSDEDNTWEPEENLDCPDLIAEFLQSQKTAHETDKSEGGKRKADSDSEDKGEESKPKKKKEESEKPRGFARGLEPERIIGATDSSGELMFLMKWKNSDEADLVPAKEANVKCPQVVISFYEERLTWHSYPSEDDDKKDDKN
#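 AlphaScreen: HP1-beta (50 nM) preformed 30 min with biotin-H3(1-18)K9me3 peptide (50 nM) in PBS pH 7.4, 0.01% Tween-20. Compound added for 30 min at RT, then streptavidin donor/nickel chelate acceptor beads (10 ug/mL) for 30 min.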
# JMJD2A Tudor inh: blocks the human JMJD2A Tudor domain | Potency, µM (titrated, usually from 114 µM), for inactives: top-dose activity change, negative = inhibition, hits mostly inhibitors | AlphaScreen JMJD2A-Tudor / H3K4me3 peptide binding | actives 4.4% (n = 390,000) | O75164 | AID 504339; further: on the % scale 0 is the no-effect control and ±100 the full control effect; nearly all actives have a fitted effect of over 50% in size
# Sfp inh: inhibitors of Bacillus subtilis Sfp phosphopantetheinyl transferase; Q9F4F7; Biochemical Sfp PPTase activity, qHTS; Potency, µM, inactives show largest response in the series, negative = inhibition, usual class: inhibitors; actives 3.5% (n = 310,000);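 further: the enzyme is Sfp with the accession as filed and its product quenches rhodamine fluorescence; 0% = enzyme reaction without inhibitor and -100% = no enzyme wells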
#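 Fluorescence-quenching assay: 15 nM Sfp-PPTase preincubated 15 min at room temperature with compound, then 5 uM rhodamine-CoA and 12.5 uM BHQ-2-labelled YbbR peptide added. Fluorescence (ex 525/em 598 nm) read at start and after 30 min; difference gives rate.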
# BAZ2B inh: inhibitors of human BAZ2B bromodomain; AlphaScreen BAZ2B-H3K14Ac peptide displacement; AID 504333; actives 4.4% (n = 360,000); Potency, µM (top dose mostly 114 µM), for inactives: at the top dose activity change, negative = inhibition, usual class: inhibitors; further: on the % scale 0 is the no-effect control and ±100 the full control effect; nearly all actives have a fitted effect of over 60% in size
#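 AlphaScreen displacement of biotin-H3(5-23)K14Ac peptide (50 nM final) from BAZ2B (50 nM final) in PBS pH 7.4, 0.01% Tween-20; complex preformed 30 min RT, then compounds (top 110 uM) 30 min RT, beads 20 min dark.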
# * marks the source's active call; other numbers are inactive results; ? = inconclusive; . = no result shown; ! = not confirmed by another sample; [ ] = remark or other dose. Sampled rows, rich in hits. Any-hit rate of the full collection: about 12%. The call rests on the fitted dose curve; in most records, active means well fitted curve in the direction sought with a large enough effect; inconclusive means small, poorly fitted or top-dose-only effect, or another doubt; inactive means no such curve, though single readings can be large; an effect the other way counts as inactive or inconclusive. Potency means the concentration at half of the fitted maximal effect.
SMILES,G9a block,HP1b binding inh,JMJD2A Tudor inh,Sfp inh,BAZ2B inh
CCNC(=S)/N=C(/Nc1ccc(OC)cc1)Nc1nc(C)cc(C)n1,-44.4%,24.8%,-6.2%,3.16µM*,8.2%
C=CCOC(=O)N[C@@H](CC(C)C)/C(C(=O)OC)=C(\C)NCc1ccccc1,.,.,.,-9.0%,.
CCOC(=O)C1CCCN(CC(=O)Nc2cc(C)cc(C)c2)C1 (stereo not given),50.1µM*,20.0%,-11.3%,-2.1%,-2.6%
CCNc1ncc2nc(CCc3ccccc3)c(=O)n(CCC#N)c2n1,-1.1%[0.501 µM],.,.,31.3%,.
COc1ccc(NC(=O)c2ccc3ccccc3c2)cc1,10.2%[0.501 µM],20.2%,-10.3%,-1.7%,12.9%
COc1ccccc1CNC(=O)CCS(=O)(=O)c1cccs1,44.7µM*,29.2%,-14.6%,-12.2%,14.6%
COc1ccc(S(=O)(=O)N2CCCCCC2)cc1NC(=O)c1ccccc1F,?,38.2%,-6.2%,.,4.8%
O=C(O)C1Nc2ccccc2C2C=CCC12 (stereo not given),.,11.2µM*,3.55µM*,.,.
COc1ccc(N(CC(=O)NCCSCc2ccco2)S(=O)(=O)c2ccccc2)cc1,-40.8%,-14.0%,-34.0%,-17.0%,-33.9%
CC(C)(C)c1ccc(OCC(O)CN2CCc3ccccc3C2)cc1 (stereo not given),.,80.5%,-11.8%,.,.
COc1ccc(C2=CSC3=NCCN23)cc1F,28.2µM*,6.2%,-12.2%,-10.0%,-9.8%
COc1ccc(N2C(=O)/C(=C3/C=CC=CN3C)SC2=S)cc1,44.7µM*,-24.3%,-29.8%,50.1µM*,-37.1%
Cc1ccc(S(=O)(=O)N2CCN(C3CCN(Cc4ccccc4)CC3)CC2)cc1,4.4%[59 µM],24.8%,1.7%,9.2%,.
Cc1cc(NC(=O)COC(=O)c2c(Cl)cccc2Cl)no1,24.6%[12.7 µM],32.6%,-2.3%,.,28.4%
O=[N+]([O-])c1ccccc1OCCNCc1ccccc1,7.94µM*,?,44.7µM*,-20.4%,?
NC(=O)[C@@H]1CCCCNc2c(I)cc([N+](=O)[O-])cc2C(=O)N[C@@H](CCC(=O)O)C(=O)N[C@@H](CO)C(=O)N1,39.8µM*,26.1%,-28.4%,6.3%,-34.3%
O=C(c1cc(-c2ccco2)nc2ccccc12)N1CCCC(C(F)(F)F)C1 (stereo not given),12.8%[12.7 µM],-17.6%,39.8µM*,.,50.1µM*
CCOC(=O)c1c(NC(C)=O)c2c3c(sc2n1Cc1nc(-c2ccccc2Cl)oc1C)CCCC3,-29.9%[59 µM],16.8%,-15.3%,.,-16.0%
c1ccc(CNc2ccc(N3CCOCC3)cc2)cc1,.,?,44.7µM*,.,.
O=c1[nH][nH]c2cc(=O)n(-c3ccc(Cl)cc3)nc12,39.8µM*,-12.5%,?,5.4%,50.1µM*
Cc1[nH]c2ccccc2c1CN1CCc2ccccc2C1,12.6µM*,-38.6%,39.8µM*,-21.7%,?
CC(c1ccccc1)n1c(-c2cccs2)nc2c(c(=O)c3ccccc3n2C)c1=O (stereo not given),32.4%[12.7 µM],7.9%,-19.8%,79.4µM*,?
CN1C(=O)/C(=C/c2cn(CC(=O)N3CCCCC3)c3ccccc23)NC1=S,39.8µM*,41.3%,-29.1%,-0.1%,-27.1%
C/C(=N\NC(=O)c1cc(C2CC2)nc2ccccc12)c1ccc(C)s1,39.8µM*,35.9%,-2.8%,-8.3%,-9.9%
Cc1ccc(OCC(O)CNC2CCCC2)c(C)c1 (stereo not given),.,13.4%,-18.3%,-4.4%,2.4%
SMILES,G9a block,HP1b binding inh,JMJD2A Tudor inh,Sfp inh,BAZ2B inh
CCOc1ccc2nc(N/C(N)=N/C(=S)Nc3ccc(C)c(C)c3)nc(C)c2c1,13.4%,31.9%,-19.9%,-3.3%,-8.5%
CN(c1ccc(C(=O)NCCSCc2ccco2)cc1)S(C)(=O)=O,-35.3%[59 µM],42.2%,-2.4%,35.5µM*,-28.0%
COC(=O)c1ccc2c(c1)c(I)c(-c1ccc(OC)cc1)n2C,4.0%[59 µM],.,.,?,.
CCOC(=S)SCC(=O)Nc1ncc(C)s1,.,23.2%,-6.6%,15.8µM*,-3.0%
CCOc1cccc(/C(O)=C2/C(=O)C(=O)N(Cc3cccnc3)C2c2ccco2)c1 (stereo not given),?,15.1%,?,4.7%,-23.3%
Fc1ccc(N/N=C/c2ccncc2)c(F)c1,?,12.7%,-20.4%,-1.9%,0.0%
C=CCSc1n[nH]c(-c2ccc(OCCC)cc2)n1,4.9%[12.7 µM],57.5%,-1.9%,-6.9%,8.2%
CC(C)CN1C(=O)NC(NC(=O)c2cccs2)(C(F)(F)F)C1=O (stereo not given),2.5%[59 µM],28.6%,-1.5%,14.0%,-1.3%
FC(F)(F)c1ccccc1CN1CCN(C2CCCCCC2)CC1,2.51µM*,?,6.31µM*,-60.0%,50.1µM*
Cc1ccccc1C(=O)c1cccn1CC(=O)NCCN1CCN(c2cccc(C)c2C)CC1,-6.4%[59 µM],?,50.1µM*,-4.7%,?
CN(C)c1c(-c2ccccc2)cc(-c2ccccc2)[nH]c1=O,35.5µM*,.,.,-18.6%,-7.6%
CCc1ccc[n+](-c2[nH]c(=O)sc2/C=N/N=C(\[O-])CCn2c3ccccc3c3ccccc32)c1,44.7µM*,?,-29.5%,-23.7%,?
Cc1ccc(-n2cc[nH]c2=S)cc1C,?,21.4%,35.5µM*,79.4µM*,-24.9%
CCOc1ccc(CCNC(=O)CS(=O)Cc2nc(-c3ccc(OC)cc3)oc2C)cc1OCC (stereo not given),50.1µM*,31.5%,-19.1%,3.7%,-13.0%
CSCC[C@H](NC(=O)COc1ccc(Cl)cc1Cl)c1nc2ccccc2[nH]1,13.4%[59 µM],28.6%,-6.2%,12.4%,-4.4%
Cc1ccc(OCc2ccc(C(=O)O)o2)c([N+](=O)[O-])c1,50.1µM*,20.2%,-11.3%,-11.8%,-4.4%
COc1ccc(OC)c(C(=O)COC(=O)c2cccnc2Cl)c1,1.3%,56.5%,-6.6%[11.4 µM],4.3%,10.2%
COc1ccc(CNC(=O)C(=O)c2cn(CC(=O)N3CCCC3)c3ccccc23)cc1,27.9%,29.1%,-10.2%,-3.1%,-22.7%
CN1CCc2cc(Cl)c(O)cc2C(c2ccccc2)C1 (stereo not given),29.4%[12.7 µM],.,.,.,.
O=C1c2ccccc2C(=O)c2c(NCc3cccnc3)cccc21,?,?,?,-5.8%,15.1%[57.1 µM]
CCCOc1ccc(-c2nnn(CC(=O)N3CCCC(C)C3)n2)cc1 (stereo not given),-3.5%[12.7 µM],34.7%,10.0%,7.2%,-1.1%
